# Compound activity (PubChem BioAssay)
# Most compounds without a hit are left out; they make up all but 7.5% or so of the library.
# HCMV antiviral: human cytomegalovirus inhibition; HFF cells, HCMV-luciferase reporter, 72 h; active compounds read low; activity change, negative = inhibition, % at 57.5 µM; 4.5% of 410,000 active; in the data active means activity change below about -60%; inconclusive means no clear call, values can overlap the other calls; inactive means above about -39%
#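 Screen run at 2 compound doses on HFFs infected with reporter HCMV, MOI 1 PFU/cell. Luciferase activity from cell lysates at 72 h post infection gave inhibition relative to buffer-only and Salinomycin wells.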
# VACV mCherry inh: vaccinia inhibition (mCherry reporter) | Vaccinia virus mCherry reporter infection, fluorescence | Potency, µM (highest dose often 36.5 µM), without a hit: at the highest dose activity change, negative = inhibition, actives largely listed as inhibitors | 0.63% of 310,000 active | AID 720579; calls by dose curve; tested in A549 cells; further: potency means the concentration at half of the fitted maximal effect; nearly all actives have a fitted effect of over 35% in size
# FBPA Giardia inh: blocks Giardia fructose-bisphosphate aldolase activity | A8B2U2 | purified Giardia FBPA | Potency, µM (top dose mostly 59.6 µM), for inactives: at the highest dose activity, negative = inhibition, hits mostly inhibitors | 0.71% of 290,000 active; further: potency means the concentration at half of the fitted maximal effect; nearly all actives have a fitted effect of over 55% in size
# Target sequence (A8B2U2 whole entry, looked up): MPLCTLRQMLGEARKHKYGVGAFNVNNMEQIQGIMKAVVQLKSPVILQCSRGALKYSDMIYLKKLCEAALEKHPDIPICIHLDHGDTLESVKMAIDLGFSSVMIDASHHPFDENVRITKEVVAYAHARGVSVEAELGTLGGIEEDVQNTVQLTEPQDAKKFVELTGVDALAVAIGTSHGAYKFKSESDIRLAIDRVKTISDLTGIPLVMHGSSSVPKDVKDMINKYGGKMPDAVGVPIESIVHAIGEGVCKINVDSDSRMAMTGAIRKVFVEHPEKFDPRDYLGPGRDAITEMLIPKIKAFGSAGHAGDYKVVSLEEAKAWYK
#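 40 nM FBPA preincubated 10 min at RT with compound (up to 57.5 uM final), then substrate plus GAPDH/TPI/NAD/arsenate coupling and diaphorase/resazurin added. Fluorescence read after 20 min at RT, 525/598 nm.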
# FMDV antiviral: blocks foot and mouth disease virus. FMDV antiviral cell-based qHTS. Potency, µM (top dose mostly 57.9 µM), inactives show at the top dose activity change, negative = inhibition, most hits filed as inhibitors. 1.2% of 410,000 active; calls by dose curve; tested in HEK293T cells; further: read-out not given here; potency means the concentration at half of the fitted maximal effect; nearly all actives have a fitted effect of over 45% in size
# HCV inh: HCV inhibition; Huh7.5.1 HCVcc-Cre infection, luciferase reporter, 44 h; AID 651820; 3.4% of 340,000 active; Potency, µM (highest dose often 41.8 µM), without a hit: at the top dose activity change, negative = inhibition, actives largely listed as inhibitors; further: potency means the concentration at half of the fitted maximal effect
#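 A cell-based infection assay in which seeded cells (1,000 per well) receive test compound after 4 h, are inoculated with HCVcc-Cre at approximately 0.5 moi, and are incubated 44 h before luminescence detection.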
# Vaccinia Venus: inhibitors of vaccinia virus (Venus reporter). Vaccinia virus Venus reporter expression, fluorescence. Potency, µM (highest dose often 36.5 µM), for the others: at the highest dose activity change, negative = inhibition, actives largely listed as inhibitors. 0.46% of 330,000 active; calls by dose curve; tested in A549 cells; further: potency means the concentration at half of the fitted maximal effect; nearly all actives have a fitted effect of over 30% in size
# * = called active by the depositor; i = inactive; ? = inconclusive; · = no result given; [ ] = remark or other dose. Unless noted, the call rests on the fitted dose curve; in most records, active means well fitted curve in the direction sought with a large enough effect; inconclusive means small, poorly fitted or top-dose-only effect, or another doubt; inactive means no such curve, though single readings can be large; an effect the other way counts as inactive or inconclusive. On the % scale 0 is the no-effect control and ±100 the full control effect.
SMILES,HCMV antiviral,VACV mCherry inh,FBPA Giardia inh,FMDV antiviral,HCV inh,Vaccinia Venus
C[C@@H]1CN([C@@H](C)CO)C(=O)CCCn2nncc2CO[C@H]1CN(C)C(=O)Nc1ccc(F)cc1,20,-1%,·,12%,·,-7%
Cc1ccc(S(=O)(=O)Nc2nc3ccccc3nc2Nc2cccc(S(=O)(=O)N3CCCC3)c2)cc1,?,-14%,0%,-28%,?,59%
O=[N+]([O-])c1ccc(Oc2ccc(F)cc2)c2ccncc12,-68*,·,-20%,?,?,-8%
CCC(=O)N1CCc2cc(Br)cc(S(=O)(=O)N3CCCC(C(=O)Nc4cc(C)ccc4OC)C3)c21 (centres undefined),?,i,·,-12%,·,-2%
CCCNS(=O)(=O)c1ccc(CCC(=O)Nc2cc(Cl)ccc2Oc2ccccc2)cc1,-2,·,1%,?,10µM*,?
CC(=O)Nc1cc(-c2cccnc2)cn2c(-c3cccc(C(F)(F)F)c3)cnc12,-62*,10µM*,·,-12%,·,13µM*
CCOc1ccc(Br)cc1S(=O)(=O)N1CCCN(C)CC1,16,i,·,1%,?,-14%
COc1ccc(NC(=O)C#Cc2ccccc2)cc1OC,-88*,?,3%,12%,?,?
CCn1c(NC(=O)c2ccc(COc3ccc(C)cc3[N+](=O)[O-])o2)nc2ccccc21,-63*,·,2%,-12%,6%,·
COc1ccc2nc(C)cc(SCC(=O)N/N=C/c3ccc(O)cc3O)c2c1,-21,?,-10%,?,13µM*,?
C[C@H](NC(=O)c1cccc2ccccc12)C(O)c1nc2ccccc2[nH]1 (some centres undefined),-9,·,·,·,·,·
COc1cccc(N2CCN(c3nc(C)c(C)c(=O)[nH]3)CC2)c1,3,i,-12%,-7%,15%,-15%
CCCCCCC[n+]1ccc(/C=C/c2c(C)[nH]c3ccccc23)c2ccccc21,·,i,·,·,·,i
Cc1cc(C)cc(N(CC(=O)Nc2ccccc2-c2ccccc2)S(=O)(=O)c2ccccc2)c1,-22,-1%,11%,0%,14%,-11%
Cc1ccccc1Cn1c(=O)n(CC2CCC(C(=O)N3CCC(C)CC3)CC2)c(=O)c2sccc21 (centres undefined),-75*,?,·,?,·,?
COc1ccc(S(=O)(=O)Nc2ccccc2OC)cc1C,11,-2%,2%,·,11%,-13%
CC(CCc1ccccc1)NC(=O)CSc1n[nH]c(-c2ccccc2)n1 (centres undefined),-28,-10%,·,-16%,·,-16%
COc1cccc(/C=C2\SC(=S)N(CCCC(=O)Nc3cccc(C(=O)O)c3)C2=O)c1,·,i,·,7%,·,4%
C=C(C)COc1ccc(-c2ncncc2-c2ccc(Br)cc2)c(O)c1,?,-13%,6%,-29%,?,-20%
COc1ccc(-n2c(=S)[nH]c3ccccc3c2=S)cc1,-64*,·,15%,33%,-1%,·
Cc1cc(C)cc(OCC(=O)Nc2cccc(-c3nnc(-c4ccco4)o3)c2)c1,62,-11%,6%,20µM*,-3%,0%
CC1Sc2ccc(S(=O)(=O)N3CCC(C(=O)Nc4cccc(Cl)c4)CC3)cc2NC1=O (centres undefined),-100*,?,·,20µM*,3.2µM*,?
Cc1ccc(OCc2ccc(C(=O)Nc3cc(C)on3)o2)c([N+](=O)[O-])c1,29,·,·,-2%,-21%,·
NN1C(=O)/C(=C\c2ccco2)SC1=S,-40,-2%[7.34 µM],6.3µM*,29%,4%,-3%[7.34 µM]
COc1ccc(OC)c(-c2nnc3n2N=C(c2ccc(OC)c(OCC4CC4)c2)CS3)c1,·,·,·,32µM*,·,·
SMILES,HCMV antiviral,VACV mCherry inh,FBPA Giardia inh,FMDV antiviral,HCV inh,Vaccinia Venus
Cc1cccc(-n2cnc3c(sc4nc(N5CCOCC5)c5c(c43)CCCC5)c2=O)c1,?,-6%[7.34 µM],0%,?,18µM*,-7%[7.34 µM]
COc1ccccc1-c1cc(C(=O)Nc2cc(Cl)ccc2O)no1,5,6%,·,5%,·,5%
O=C(NNC(=O)C12CC3CC(CC(O)(C3)C1)C2)c1csc(N2CCOCC2)n1,13,i,·,?,·,-2%
Cc1ccc(C(=O)NC(C)c2ccc(-n3ccnc3)cc2)cc1S(=O)(=O)N1CCOCC1 (centres undefined),-97*,i,·,10%,?,-14%
CC(C)CN(C(=O)COC(=O)CSc1ccccc1F)c1c(N)n(Cc2ccccc2)c(=O)[nH]c1=O,4,-13%,·,-18%,7%,-9%
COc1ccc(S(=O)(=O)n2nc(-c3cc(OC)c(OC)c(OC)c3)cc2N)cc1OC,106,0%,-5%,0%,?,-12%
CC(=O)c1cccc(NC(=O)C(OC(=O)c2ccccc2NS(=O)(=O)c2cccs2)c2ccccc2)c1 (centres undefined),-75*,i,-3%,40%,1%,-13%
S=C(Nc1ccc(Nc2ccccc2)cc1)Nc1ccccn1,-95*,?,-3%,-20%,10µM*,-29%
CC(C)CN1CCC2(CC1)CCN(C(=O)c1cc(C(F)(F)F)cc(C(F)(F)F)c1)CC2,·,·,5%,-13%,·,·
Cc1ccc(-n2nnc3c(SCC(=O)NCC4CCCO4)ncnc32)cc1 (centres undefined),·,·,6%,?,1%,1%
Oc1ccccc1C1CC(c2cccs2)=NC(c2ccc(Cl)cc2)N1 (centres undefined),-70*,·,-12%,-15%,?,·
CCOC(=O)c1sc2nc(C)nc(NCc3cccnc3)c2c1C,?,-11%,-2%,-10%,-3%,-1%
O=C(Nc1ccc(F)cc1)c1nc[nH]c1C(=O)Nc1ccc([N+](=O)[O-])cc1,-61*,-1%,-8%,-21%,6%,-22%
COc1ccccc1NC(=S)NC1CCCCC1,24,-15%,-1%,27%,?,-12%
Cc1c(NC(=O)OCCSc2nc(N(C)C)nc(N(C)C)n2)sc(=S)n1C,?,-19%,5%,·,14µM*,-19%
Cc1cc(N2CCCC2)nc(-c2ccccc2O)n1,-102*,-12%[1.46 µM],2%,13%,3.2µM*,-7%
CC(=O)N1C[C@H]2CON(C)[C@H]2C[C@H]1c1cccc(-c2ccccc2C)c1,33,i,·,-24%,-23%,-14%
CCn1c(C)c(C)c2cc(C(=O)NCCCN3CCCC3)ccc21,-28,-11%[7.34 µM],-23%,-7%,-19%,-6%[7.34 µM]
